Results reported in ChEMBL document CHEMBL4513216, “Probing the Open Global Health Chemical Diversity Library for Multistage-Active Starting Points for Next-Generation Antimalarials” (ACS Infect Dis, 2020).
Among all 68,000 compounds or so, about 2,700 (4%) showed an effect of 50% or more. For the sample, strong results were picked, then their nearest neighbours and some compounds at random.

test system: Plasmodium berghei; experiment: Screen against P. berghei liver stage (PbLuc), transformed with Luciferase, at 2uM; assay type: functional, HepG2; conditions: tested at 2 uM

SMILES | INHIBITION [%]
COCC(=O)N1CCC(c2nccn2CC2CC2)CC1 | -34.68
CCOc1ccc(Br)cc1C1CCCN1 (stereo not drawn) | 53.55
O=C(c1ccnc(-n2ccnc2)c1)N1CCCC(n2cccn2)C1 (stereo not drawn) | -58.05
O=C(N1CCCC(n2cncn2)C1)C1(c2ccc(Cl)cc2)CCC1 (stereo not drawn) | 45.83
CN(C)CCOCc1cncc2c1CCN(Cc1ccccn1)C2 | 56.21
COCc1noc(CCNC(=O)c2ccc(C3CCCO3)s2)n1 (stereo not drawn) | -31.23
CC[C@@H]1N(Cc2nccs2)CCC[C@]12CCC(=O)N2CCOC | 65.26
O=C(c1ccc(NC2CC2)nc1)N1CCCC(n2ccnc2)C1 (stereo not drawn) | -5.3
Cc1cc(CN2CCN(c3ccc4nncn4n3)C(C)C2)no1 (stereo not drawn) | -54.33
CN(Cc1nccn1CC(F)(F)F)C(=O)c1ccc(F)c(F)c1 | 32.57
O=C(C1CCC1)N1CCCn2nc(CNc3ncccn3)cc2C1 | 52.47
Cc1cc(C)nc(N2CCCC(C)(c3[nH]ncc3C(=O)N(C)C)C2)n1 (stereo not drawn) | -81.44
CCN(C)C[C@@H]1CN(S(=O)(=O)c2cccc(Cl)c2)C[C@@H]1CO | 55.36
CO[C@@H]1CCC[C@@H](NC(=O)C(C)(C)c2cccc(F)c2)[C@H]1O | -21.9
CCc1nccn1-c1cncc(C2CCN(C(=O)COC)CC2)n1 | 41.98
O=C(Nc1ccc(N2CCCCC2)nc1)N1CCc2sccc2C1 | -4.09
Cc1ccc(NC(=O)NCCCn2nc3ccccn3c2=O)cc1 | -17.83
CC(C)C(=O)N1CCCC(Cc2ncccn2)C1 (stereo not drawn) | -24.73
CS(=O)(=O)N[C@@H]1CCO[C@]2(CCN(C(=O)c3cscn3)C2)C1 | 23.1
c1cc(-c2noc([C@@H]3CCCN3CC3CC3)n2)cc(N2CCCC2)n1 | 74.33
CCS(=O)(=O)N1CCCCC1c1nc(C(C)C)no1 (stereo not drawn) | -28.84
COC(=O)c1ccc(C(=O)NS(=O)(=O)c2cncc(Br)c2)cc1 | -8.83
CCO[C@@H]1CO[C@@]2(CCCN(C(=O)c3ccc(OC)c(F)c3)C2)C1 | -8.46
O=C(NCC1CC1)C1CCC2(CN(C(=O)c3ccno3)C2)O1 (stereo not drawn) | -33.57
CN(C)C1CCCN(C(=O)NCCC(=O)N2CCCCCC2)C1 (stereo not drawn) | -17.01
CN(C)Cc1nnc(C2CCCN(c3ncccc3F)C2)n1C (stereo not drawn) | 6.39
COc1cccc(-n2nnc(C(=O)N3CCCC3)c2C)c1 | -32.49

SMILES | INHIBITION [%]
COCC1CC2(CCN(C(=O)c3oc4ccccc4c3C)CC2)CO1 (stereo not drawn) | 5.15
CCC[C@@H]1CN(Cc2ccccc2-c2ccco2)C[C@H]1NC(C)=O | 28.19
O=C(Cn1cccn1)Nc1ccc(N2CCOCC2)cc1 | 45.12
CCOCCN1CCn2c(C)nnc2C1 | 58.53
CC(C)c1noc(OCC(=O)N2CCCCC2C)n1 (stereo not drawn) | 17.48
CN1CCC(c2cccc(-c3ccc(C(=O)O)cc3)n2)CC1 | -39.93
CSCC(CCO)NC(=O)Nc1cccc(Br)c1C (stereo not drawn) | -29.43
CCc1cnc(CN(C)C2CCN(CCc3ccccn3)C2)o1 (stereo not drawn) | -3.88
CC(=O)N[C@@H]1CN(Cc2oc3ccccc3c2C)C[C@H]1c1ccc(C)o1 | 3.92
O=C(CSc1nnc[nH]1)NCc1sccc1Br | 32.1
COCCO[C@H]1CCN(C(=O)c2cnoc2C)[C@H]1Cc1cnn(C)c1 | 63.06
Cc1cscc1-c1nc(C2CCOC2)no1 (stereo not drawn) | 10.22
CCOCC1CN(c2ccncn2)Cc2cnn(CC)c21 (stereo not drawn) | 32.69
c1cnc(N2C[C@H]3CCN(CC4CC4)C[C@H]3C2)cn1 | 11.56
NC(=O)C(Cc1ccccc1)NS(=O)(=O)Cc1ccccc1Cl (stereo not drawn) | -7.47
Nc1nc(O)cc(N2CCC(c3cc(Cc4ccccc4)n[nH]3)CC2)n1 | 5.41
Cc1nc2n(n1)CC(Nc1nc(C(F)(F)F)nc3ccccc13)CC2 (stereo not drawn) | 19.12
COc1c(CNC2CCc3ccccc32)c(C(C)C)nn1C (stereo not drawn) | 24.65
CN(Cc1nc2ccccc2o1)C1CCCN(c2cccnn2)C1 (stereo not drawn) | -16.72
COc1nn(C)c2c1CCCN(S(=O)(=O)c1cccc(F)c1)C2 | 52.47
Cc1ncsc1CCN(C)C(=O)CN1CCCCCC1=O | 24.36
CC(C)C(CNC(=O)CCn1cncn1)N1CCc2ccccc2C1 (stereo not drawn) | 16.98
CCn1nnc2c1C(COCCN(C)C)CN(S(C)(=O)=O)C2 (stereo not drawn) | 34.19
COc1ccc(F)cc1-n1cnc(CCNC(C)=O)c1 | 45.82
Nc1ncc(-c2csc(NC(=O)C[C@H]3COCCN3)n2)cn1 | 62.99
COc1ccc(C(=O)CCc2nc(C3CC3)no2)cc1 | 9.43
